The list is not random: actives were taken first. Their share in the collection is about 3.6%.
KAT2A inh: blocks human GCN5L2 histone acetyltransferase; GCN5L2 HAT assay, ThioGlo1 CoA-SH fluorescence; Potency, µM (top dose mostly 58.9 µM), actives largely listed as inhibitors; actives 0.21% (n = 390,000)
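qHTS, 1536-well. 20nM enzyme, pH 7.5 HEPES/EDTA/Tween-20 buffer; 15 min compound preinc., RT. Start: 75uM H3(1-25), 70uM AcCoA, 50uM ThioGlo1. Read Ex340/Em540 at t=0 (autofluorescence flag) and t=20 min.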
PI5P4K alpha inh: blocks human PI5P4K alpha kinase activity; P48426; PI5P4Kalpha enzyme, ADP-Glo luminescence, 60 min; hits give low values; max response, %; actives 1.2% (n = 330,000); active = max response of -50% or lower; inconclusive = between -30% and -50%; inactive = -30% or higher; note: value at the top dose of about 77 µM
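Human PI5P4Kalpha with substrate in 0.038 M HEPES pH 7.4, 0.28 mM EGTA, 0.1% CHAPS, 5% DMSO; reaction started with 5 microM ATP (final), 60 min at room temperature. ADP formed read by ADP-Glo luminescence.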
VDR inh: vitamin D3 receptor (human) inhibition; VDR-SRC2-3 peptide fluorescence polarization, 2 h; Potency, µM, hits mostly inhibitors; actives 0.93% (n = 400,000); AID 504847
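Measured by FP: displacement of SRC2-3 coactivator peptide from VDR by library compounds, following a two-hour ambient incubation.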
Rango release inh: inhibition of RanGTP-driven Rango-importin beta dissociation | O95149+P62826 | Biochemical FRET Rango-importin beta, RanGTP-induced dissociation | Potency, µM (highest dose often 46.1 µM) | actives 0.071% (n = 340,000) | AID 540253; calls by dose curve; note: nearly all actives have a fitted effect of over 45% in size
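Rango (0.1 uM)–importin beta (0.25 uM) complex; RanGTP-RCC1 trigger; 45 min RT; CFP/YFP FRET read.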
PLK1 PBD inh: PLK1 (human) polo-box domain binding inhibition; AID 720504; P53350; Potency, µM, hits mostly inhibitors; actives 2.8% (n = 360,000); Plk1 PBD binding of FITC phosphopeptide, fluorescence polarization; note: series mostly up to about 57 µM; nearly all actives have a fitted effect of over 65% in size
Rango complex inh: Rango-importin beta binding inhibition. Q14974. Rango CFP/YFP FRET sensor + importin beta, 45 min. Potency, µM (highest dose often 92.2 µM). actives 0.031% (n = 340,000). AID 540263; calls by dose curve; note: nearly all actives have a fitted effect of over 15% in size
Target sequence (Q14974 whole entry, looked up): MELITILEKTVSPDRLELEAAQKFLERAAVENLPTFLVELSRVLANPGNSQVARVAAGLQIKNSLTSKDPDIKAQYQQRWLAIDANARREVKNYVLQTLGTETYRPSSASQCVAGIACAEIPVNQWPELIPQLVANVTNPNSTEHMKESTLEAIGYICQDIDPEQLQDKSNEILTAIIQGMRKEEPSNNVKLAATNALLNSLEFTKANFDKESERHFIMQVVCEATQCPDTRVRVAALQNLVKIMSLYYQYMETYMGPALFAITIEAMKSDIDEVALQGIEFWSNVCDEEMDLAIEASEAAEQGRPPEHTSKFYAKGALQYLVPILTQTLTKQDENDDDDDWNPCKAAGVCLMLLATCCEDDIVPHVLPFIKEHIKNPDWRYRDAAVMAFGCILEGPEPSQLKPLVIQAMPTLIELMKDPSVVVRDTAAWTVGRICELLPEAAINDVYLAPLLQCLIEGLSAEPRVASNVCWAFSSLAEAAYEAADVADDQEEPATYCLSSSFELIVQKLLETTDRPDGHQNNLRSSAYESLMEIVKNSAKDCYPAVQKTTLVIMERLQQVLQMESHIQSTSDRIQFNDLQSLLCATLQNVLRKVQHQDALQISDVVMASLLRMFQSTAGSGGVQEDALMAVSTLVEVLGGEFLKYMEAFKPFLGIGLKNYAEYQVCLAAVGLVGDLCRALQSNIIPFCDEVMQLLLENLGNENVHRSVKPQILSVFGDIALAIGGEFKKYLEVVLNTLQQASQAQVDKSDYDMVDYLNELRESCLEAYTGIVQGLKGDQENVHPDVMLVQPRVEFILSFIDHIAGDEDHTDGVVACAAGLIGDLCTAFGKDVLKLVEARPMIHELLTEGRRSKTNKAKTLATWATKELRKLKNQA
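FRET biosensor (snurportin 1 IBB flanked by EYFP and cerulean), 50 nM, with compound 5 min, then 0.125 microM importin beta in PBS, 1 mM DTT, 0.02% Tween-20, 0.1% BSA. CFP/YFP ratio read after 45 min at room temperature; pre-read flags interference.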
Large screens that a line does not name were inactive. Unless noted, calls come from the whole dose curve; as a rule, active = well fitted curve in the direction sought with a large enough effect; inconclusive = small, poorly fitted or top-dose-only effect, or another doubt; inactive = no such curve, though single readings can be large; an effect the other way counts as inactive or inconclusive.

Oc1c(CN2CCc3ccccc3C2)cc(Cl)c2cccnc12	Rango release inh inconclusive, PLK1 PBD inh 30µM, Rango complex inh inconclusive
Cc1cc(NC(=O)CSc2[nH]c(=O)cc(C(F)(F)F)c2C#N)no1	PI5P4K alpha inh -75
C#CCNC(=O)C(C)c1ncc(C(F)(F)F)cc1Cl (stereo not drawn)	VDR inh inconclusive, PLK1 PBD inh 6.7µM
COCCN(CCOC)S(=O)(=O)c1ccc(Cl)nc1	PLK1 PBD inh 21µM
CN(C)C(=O)COC(=O)c1ccc(S(=O)(=O)NCc2ccco2)cc1	PLK1 PBD inh 27µM
COc1cc(/C=C2/SC(=S)N(C)C2=O)ccc1OC(=O)c1ccco1	none
CCOc1ccc(-c2csc(-c3c(N)c(C(=O)c4ccc5c(c4)OCO5)n4ccccc34)n2)cc1	none (no result: PI5P4K alpha inh, Rango release inh, PLK1 PBD inh, Rango complex inh)
COc1ccccc1CCNC(=O)C(=O)NCC(c1ccc2c(c1)OCO2)N1CCOCC1 (stereo not drawn)	none (no result: PI5P4K alpha inh, Rango release inh, PLK1 PBD inh, Rango complex inh)
C[N+]1(CC(=O)OCCCC2CCCCC2)CCCC1	PLK1 PBD inh 30µM
Cc1ccc(C(=O)NNC(=O)C2CCN(S(=O)(=O)c3ccc(C)cc3)CC2)cc1	none
Cc1ccc(S(=O)(=O)NCC(=O)OCN2C(=O)c3ccccc3C2=O)cc1	PI5P4K alpha inh inconclusive, PLK1 PBD inh 5.3µM
COc1ccc(S(=O)(=O)Nc2cccc3ccc(O)cc23)cc1	none (no result: KAT2A inh)
O=C(CNC(=O)c1ccc(Cl)cc1)OC1CCOC1=O (stereo not drawn)	PLK1 PBD inh 24µM, Rango complex inh inconclusive
COCCNc1ncnc2ccc(-c3ccccc3OC)cc12	none (no result: PI5P4K alpha inh, Rango release inh, PLK1 PBD inh, Rango complex inh)
N#Cc1ccccc1Cn1cc(/C=C/[N+](=O)[O-])c2ccccc21	VDR inh 32µM, PLK1 PBD inh inconclusive, Rango complex inh inconclusive
CC(C)OCCCNC(=O)C(=O)Nc1ccc2nc3n(c(=O)c2c1)CCCCC3	none (no result: PI5P4K alpha inh, Rango release inh, PLK1 PBD inh, Rango complex inh)
Cc1nc2ccc(NC(=O)c3ccccc3)cc2s1	PLK1 PBD inh 21µM
Cc1cc(C)cc(NC(=O)Cn2c(=O)n(C(C)C)c(=O)c3oc4ccccc4c32)c1	none (no result: PI5P4K alpha inh, Rango release inh, PLK1 PBD inh, Rango complex inh)
CCn1c(N)c(C(=O)NCc2ccc3c(c2)OCO3)sc1=S	PLK1 PBD inh 23.8µM
COc1ccc(CNC(=O)CC(C)S(=O)(=O)c2ccc3c(c2)NC(=O)CO3)cc1 (stereo not drawn)	PLK1 PBD inh 24µM
O=C(Oc1c(CN2CCOCC2)cc(Cl)c2cccnc12)c1ccccc1	none
CN1CCN(c2ncnc3ccc(-c4ccoc4)cc23)CC1	VDR inh 45µM (no result: PI5P4K alpha inh, Rango release inh, PLK1 PBD inh, Rango complex inh)
Clc1ccc2c(N/N=C/c3ccc(Br)cc3)ccnc2c1	PI5P4K alpha inh -73
COc1ccc(-c2c(O)c3cc(O)cc(O)c3oc2=O)cc1	none (no result: PI5P4K alpha inh, Rango release inh, PLK1 PBD inh, Rango complex inh)
CC1Cc2ccccc2N1C(=O)CSc1nnc(NC(=O)Cc2cccs2)s1 (stereo not drawn)	PI5P4K alpha inh inconclusive, PLK1 PBD inh 30µM, Rango complex inh inconclusive
Cn1c2ccccc2c2c(C(=O)N3CCN(c4cccc(Cl)c4)CC3)cn(C3CCCCC3)c(=O)c21	none (no result: PI5P4K alpha inh, Rango release inh, PLK1 PBD inh, Rango complex inh)
CCOC(=O)c1c(C)c(-c2ccccc2)n(CC(=O)Nc2cc(OC)cc(OC)c2)c1C	none (no result: PI5P4K alpha inh, Rango release inh, PLK1 PBD inh, Rango complex inh)
O=C(COC(=O)c1ccc(S(=O)(=O)NCc2ccco2)cc1)Nc1ccccc1	none
CC1(c2ccccc2)NC(=O)N(CC(=O)Nc2nc(-c3ccccn3)cs2)C1=O (stereo not drawn)	PLK1 PBD inh inconclusive
Cc1cc(=O)[nH]c(SCC(=O)Nc2nnc(SCc3ccccc3)s2)n1	PLK1 PBD inh 23.8µM
Cc1ccc(Cl)cc1N1CCN(C(=O)c2ccc(C)c(-n3c(C)nc4cccnc43)c2)CC1	none (no result: PI5P4K alpha inh, Rango release inh, PLK1 PBD inh, Rango complex inh)
CCN(CC)S(=O)(=O)c1ccc(C(=O)NCc2ccc3c(c2)OCO3)cc1	PLK1 PBD inh 21.2µM
Cc1cc2c(cc1S(=O)(=O)N1CCN(c3cccc(C(F)(F)F)c3)CC1)OCC(=O)N2	VDR inh inconclusive, PLK1 PBD inh 21µM
O=C(Nc1ccc2nn(-c3ccc(F)cc3)nc2c1)c1cccc2c(Cl)cccc12	none (no result: PI5P4K alpha inh, Rango release inh, PLK1 PBD inh, Rango complex inh)
Cc1nonc1NC(=O)CSc1nnc(-c2ccoc2C)n1CC(C)C	none
CCCCCn1c(NC(=O)c2ccco2)c(S(=O)(=O)c2ccc(C)cc2)c2nc3ccccc3nc21	VDR inh inconclusive, Rango release inh inconclusive, PLK1 PBD inh 21µM, Rango complex inh inconclusive (no result: PI5P4K alpha inh)
COC(=O)c1cc2occc2n1Cc1ccc(F)cc1Cl	none (no result: PI5P4K alpha inh, Rango release inh, PLK1 PBD inh, Rango complex inh)
CCCCNC(=O)CN1CCN(c2ccc(NC(=O)c3ccc(OC)cc3)cc2C(=O)O)CC1	none (no result: PI5P4K alpha inh, Rango release inh, PLK1 PBD inh, Rango complex inh)
